From PubChem
HCMV inh: qHTS Assay for inhibitors of the human cytomegalovirus (HCMV); activity change, negative = inhibition, % at 57.5 µM; HFF cells, HCMV-luciferase reporter, 72 h; hits give low values; 4.5% of 410,000 active; AID 1259415, 2018; in the data active = activity change below about -60%; inconclusive = no clear call, values can overlap the other calls; inactive = above about -39%
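Human foreskin fibroblasts infected with luciferase-reporter HCMV at MOI 1 PFU/cell, compounds at two doses. Luciferase measured 72 h post infection; normalized to buffer-only basal and Salinomycin (10uM) controls.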
VACV Venus inh: qHTS for Stage-Specific Inhibitors of Vaccinia Orthopoxvirus: Venus Reporter Primary qHTS; Potency, µM (top dose mostly 36.5 µM), inactives show at the highest dose activity change, negative = inhibition, usual class: inhibitors; 0.46% of 330,000 active; Vaccinia virus Venus reporter expression, fluorescence; calls by dose curve; tested in A549 cells; also: potency is read from the fitted curve at half-maximal effect; nearly all actives have a fitted effect of over 30% in size
Tb PYK inh: qHTS of Trypanosoma Brucei Inhibitors; Potency, µM (highest dose often 76.8 µM), inactives show at the highest dose activity, negative = inhibition, actives largely listed as inhibitors; 0.12% of 410,000 active; pyruvate kinase (Trypanosoma brucei), Q57TT1; TbPYK enzyme, Kinase-Glo Plus ATP luminescence, 45 min; AID 624173, 2012; also: potency is read from the fitted curve at half-maximal effect; nearly all actives have a fitted effect of over 50% in size
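Quantitative HTS: titrated library compounds versus trypanosomal pyruvate kinase in TEA buffer (pH 7.2) containing KCl, MgCl2, BSA and Tween-20. Reactions were initiated with ADP, 130 uM final. Kinase-Glo Plus luminescence was read after 45 min at RT.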
Vaccinia mCherry: qHTS for Stage-Specific Inhibitors of Vaccinia Orthopoxvirus: mCherry Reporter Primary qHTS; Vaccinia virus mCherry reporter infection, fluorescence; Potency, µM (titrated, usually from 36.5 µM), for the others: top-dose activity change, negative = inhibition, most hits filed as inhibitors; 0.63% of 310,000 active; AID 720579, 2013; calls by dose curve; tested in A549 cells; also: potency is read from the fitted curve at half-maximal effect; nearly all actives have a fitted effect of over 35% in size
LmPK inhibitor: qHTS Assay for Inhibitors of Leishmania Mexicana Pyruvate Kinase (LmPK); purified LmPK, Kinase-Glo ATP luminescence, 1 h; Potency, µM (titrated, usually from 57.5 µM), inactives show at the highest dose activity change, negative = inhibition, most hits filed as inhibitors; 0.37% of 290,000 active; AID 1721, 2009; also: potency is read from the fitted curve at half-maximal effect
Target sequence (Q27686 whole entry, looked up): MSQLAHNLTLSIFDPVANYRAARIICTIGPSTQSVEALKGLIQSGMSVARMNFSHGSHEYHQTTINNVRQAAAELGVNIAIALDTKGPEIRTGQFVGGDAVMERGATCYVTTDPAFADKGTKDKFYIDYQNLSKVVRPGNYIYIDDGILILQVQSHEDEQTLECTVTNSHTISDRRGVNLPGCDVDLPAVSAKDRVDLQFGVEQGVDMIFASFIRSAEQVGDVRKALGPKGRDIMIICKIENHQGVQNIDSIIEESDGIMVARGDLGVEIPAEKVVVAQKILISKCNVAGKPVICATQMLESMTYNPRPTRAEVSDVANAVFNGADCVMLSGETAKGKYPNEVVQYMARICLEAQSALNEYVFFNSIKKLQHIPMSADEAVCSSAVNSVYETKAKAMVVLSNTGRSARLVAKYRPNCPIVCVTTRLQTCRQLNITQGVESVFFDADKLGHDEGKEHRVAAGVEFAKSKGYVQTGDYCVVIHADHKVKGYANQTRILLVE
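In 50 mM imidazole pH 7.2 with 7 mM MgCl2, LmPK (0.1 nM) turned over PEP (0.5 mM) and ADP (0.1 mM) for 1 h at room temperature. Luciferase read-out of ATP.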
Active calls of the source: *; i = inactive; ? = inconclusive; . = no result shown; ! = not confirmed by another sample; [ ] = remark or other dose. Sampled rows, rich in hits. Any-hit rate of the full collection: about 5%. Unless noted, calls follow the shape of the dose curve; as a rule, active = well fitted curve in the direction sought with a large enough effect; inconclusive = small, poorly fitted or top-dose-only effect, or another doubt; inactive = no such curve, though single readings can be large; an effect the other way counts as inactive or inconclusive. % is scaled to controls: 0 for no effect and ±100 for the full control effect.

SMILES	HCMV inh	VACV Venus inh	Tb PYK inh	Vaccinia mCherry	LmPK inhibitor
O=C(Nc1ccccc1)c1cccc(NC(=O)c2ccco2)c1	7.2	-7.3%	-1.5%	-10.9%	.
Cc1ccc(OCC(=O)Nc2ccc(N3CCN(C(=O)c4ccco4)CC3)cc2)cc1C	?	?	-0.1%	-14.9%	2.1%
O=C(CSc1nc2nc(-c3cccs3)cc(C(F)(F)F)c2c(=O)[nH]1)Nc1ccc(F)c(F)c1	-97.1*	?	-1.4%	-24.2%	0.3%
CCC(CC)C(=O)Nc1cccc(C(=O)Nc2ccc(S(=O)(=O)Nc3ccc(C)cc3)cc2)c1	-97.4*	.	0.1%	.	1.8%
Cc1ccc(F)c(S(=O)(=O)NC(=O)C2(C)CCN2C(=O)c2ccc(C(F)(F)F)nc2C)c1 (stereo unspecified)	-86.9*	7.1%	-7.4%	-1.0%	.
CCc1ccc(NC(=O)CN2C(=O)CC(C)S(=O)(=O)c3ccccc32)cc1 (stereo unspecified)	-14.5	-2.9%	1.3%	-0.7%	-1.2%
CC(=O)c1ccc(N2CCN(CC(=O)N(CC(C)C)c3c(N)n(CC(C)C)c(=O)[nH]c3=O)CC2)cc1	7.2	3.4%	0.7%	-14.5%	-1.3%
CC1CCC2(CC1)NC(=O)N(NC(=O)c1cccs1)C2=O (stereo unspecified)	-5.4	.	-0.5%	.	.
C=CC[C@@H](CC(=O)N(CCO)Cc1ccccc1)C(=O)N[C@@H](COC(=O)[C@@H](CC=C)Cc1ccc(F)cc1)Cc1c[nH]c2ccccc12	51.4	10µM*	3.4%	?	.
COC(CNS(=O)(=O)c1ccc(S(=O)(=O)N2CCCC2)cc1)OC	-13.9	-12.4%	2.0%	-5.2%	-5.4%
CCOc1ccc2c(c1)C(C)=CC(C)(C)N2S(=O)(=O)c1ccc(C)cc1	-79.1*	-12.9%	-0.3%	-16.1%	-0.6%
O=C(COc1ccc2ccccc2c1Br)Nc1ccncc1	-60.3*	?	1.3%	-18.1%	-7.6%
O=c1cc(C(F)(F)F)[nH]c2c(OC(F)(F)F)cccc12	-94.9*	-24.4%	4.2%	i	-1.2%
Cc1ccc(Cn2c(C)c(C(=O)NCC(C)C)sc2=O)cc1	-24.9	4.8%	-1.5%	i	.
CCN1C(=O)N/C(=C/c2ccc(C)o2)C1=O	29.7	.	-36.5%	.	2.1%
Cn1nnnc1Sc1ncnc2scc(-c3ccccc3Br)c12	-93.2*	.	0.3%	.	.
CCOC(=O)C(C)/C(C)=N\Nc1ccc([N+](=O)[O-])cc1[N+](=O)[O-] (stereo unspecified)	-26.2	-2.8%	0.0%	-12.2%	2.6%
COc1cc(NC(=O)CSc2ccc(-c3ccco3)nn2)cc(OC)c1	-4.6	.	?	.	-3.2%
CCCC(=O)Nc1ccccc1NC(=O)C1CCCCC1	-2.9	.	0.4%	.	3.9%
O=C(CCCC(=O)c1ccc(F)cc1)c1ccc(F)cc1	-79.9*	-13.2%	-6.3%	-13.8%	-4.4%
Cc1cc(C(=O)COc2cccnc2[N+](=O)[O-])c(C)n1Cc1ccco1	-13.9	-8.4%	-7.3%	-11.5%	0.9%
CCCCCCCCCCCCCCCC[n+]1ccccc1	-97.9*	14.1µM*!	0.0%	12.6µM*!	.
COc1ccc([C@H]2/C=C\CN(C(=O)c3ccc(C)cc3)[C@@H](C)C(=O)N2Cc2ccc(F)cc2)cc1	-14.7	-25.7%	4.1%	i	.
CC(=O)Nc1ccc(S(=O)(=O)N2CCN(c3cc4c(cc3[N+](=O)[O-])n(C)c(=O)n4C)CC2)cc1	-28.1	-19.5%	5.1%	-26.5%	2.9%
Cn1c2ccc(F)cc2c2nnc(SCCN3CCCCC3)nc21	-86.2*!	-23.6%	-3.8%	-10.0%	0.1%
SMILES	HCMV inh	VACV Venus inh	Tb PYK inh	Vaccinia mCherry	LmPK inhibitor
O=C(Nc1ccc(F)cc1)c1nc[nH]c1C(=O)Nc1ccc([N+](=O)[O-])cc1	-60.8*	-22.1%	-6.1%	-1.5%	-1.4%
Cc1ccc(S(=O)(=O)N2CCN(C(=O)COC(=O)/C=C/c3ccccc3F)CC2)c(C)c1	-8.2	-2.6%	0.7%	-11.8%	.
Cc1cc(Br)ccc1NC(=S)Nc1cccc([N+](=O)[O-])c1	-63.7*	-19.9%	0.0%	?	-2.8%
COc1ccc(O)c(C(=O)c2cnn(S(=O)(=O)c3ccc(C)cc3)c2)c1	-73.9*	.	4.6%	.	.
CCC(=O)NC(c1ccc(Cl)cc1Cl)c1ccc2cccnc2c1O (stereo unspecified)	-102.5*	?	-13.1%	2µM*	-0.7%
O=C(NCC1CCCO1)C1CCN(C2CCN(Cc3ccco3)CC2)CC1 (stereo unspecified)	?	-14.8%	2.6%	-5.5%	13.3%
O=C(N/N=C/c1cccc([N+](=O)[O-])c1)c1cccc(Br)c1	-10.8	.	0.0%	.	0.5%
Cc1cccc(C(=O)N2CCN(c3ccccn3)CC2)c1	-7.6	-3.6%	3.4%	i	-0.3%
O=C(COc1ccc(Cl)cc1)Nc1sc2c(c1C(=O)Nc1cccc(Cl)c1)CCCC2	-37.7	-12.0%[7.34 µM]	-16.2%	-17.3%[7.34 µM]	.
COc1ccc(OC)c(N(CC(=O)NCCSc2ccccc2)S(C)(=O)=O)c1	4.7	.	1.0%	.	7.6%
CCC(=O)N1CCc2cc(S(=O)(=O)NC(C(=O)NCCc3ccccc3)C(C)C)ccc21 (stereo unspecified)	15.0	-11.6%	-0.7%	-9.7%	.
Cc1ccccc1NC(=O)c1ccc(S(=O)(=O)N(C)C)cc1	55.8	-15.5%	3.3%	-1.7%	8.3%
CCCc1cc(=O)[nH]c(SCC(=O)N2CCN(c3ccccc3OC)CC2)n1	-29.8	-5.7%	3.2%	-12.0%	.
CC1=C(O)C(=O)[C@@H]2O[C@@H]2C1=O	.	-11.8%	.	i	.
O=C(Oc1ccc(F)cc1)c1cccnc1	-3.9	.	-0.2%	.	-8.3%
CC1CCC(NC(=O)Cn2c3c(c(-c4ccccc4Cl)cc2=O)CCC3)CC1 (stereo unspecified)	-23.1	?	6.9%	-14.3%	1.7%
CCn1cc(C(=O)O)c(=O)c2cc(F)c(N3CCN(C(=O)Nc4ccccc4)CC3)cc21	-84.0*	.	-3.7%	.	0.8%
O=C1c2ccccc2-c2n[nH]c3cccc1c23	-13.5	-16.1%	-9.4%	11.2µM*!	.
c1ccc(COc2ccccc2CNC23CC4CC(CC(C4)C2)C3)cc1	-97.2*	?	-4.4%	-19.5%	0.8%
Cn1nccc1C(=O)N/N=C/c1c(O)ccc2ccccc12	-98.8*	.	1.3%	.	-5.0%
CC(=O)Nc1ccc(OCc2cccc3ccccc23)cc1	-79.2*	.	0.3%	.	-1.3%
CCOc1ccc(/C=C/C(=O)C(C(N)=O)=C2SCCS2)cc1	-72.9*	-26.2%	4.1%	4.47µM*	-0.2%
O=C1c2cccc(NCCNCCO)c2C(=O)c2cccc(NCCNCCO)c21	-99.5*	?	-9.3%	?	.
O=S(=O)(c1ccc2ccccc2c1)N1CCN(c2ccc(O)cc2)CC1	-65.9*	.	?	.	.
CN(/N=C/c1ccc(O)cc1O)c1ncc(C(F)(F)F)cc1Cl	-74.4*	.	1.2%	.	2.6%
Cc1occc1C(=O)Nc1nnc(C(F)(F)F)s1	-10.4	-12.2%	-5.7%	-11.8%	-10.8%
O=C(CSc1n[nH]c(-c2ccccc2Cl)n1)NCCCc1ccccc1	-12.5	-9.3%	-7.1%	-4.3%	.
CCOCCCNC(=O)c1ccc(OC)c(OC2CCN(C(C)C)CC2)c1	19.7	.	-1.4%	.	-1.5%
